# According to the supplement of paper PMC10849652:
# About 7,900 targets were measured; listed, in parts, are those with a hit and a random draw of the rest. About 0.6% of all pairs of compound and target were hits. Values without a mark were called inactive.
# Compound: NCC(=O)Nc1ccc(-n2nc(C(F)(F)F)cc2-c2ccc3c(ccc4ccccc43)c2)cc1
# Assay: log2 fold change, soluble protein after heating vs DMSO (PISA); higher = thermal stabilisation; K562 cells, 10 uM, 30 min; active = over 0.2 and 3.5 SD of the protein, either way, in both replicates (recomputed)
# Summary of the method: (§1)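 Aliquots of K562 cells (2×10^6 cells/mL) treated with 10 μM compound for 30 min were heated for 3 min over 48°C-58°C. After pooling and extraction in PBS with 0.5% NP-40 at 4°C, soluble protein from a 21,000xg, 90 min spin was quantified by TMTpro 16plex LC-MS/MS with channel sums equalised. Thermal stability is expressed against control samples, from duplicates, as a log2 fold change.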
# Sequence of UniProt Q8IYU8 (Q8IYU8 whole entry, looked up): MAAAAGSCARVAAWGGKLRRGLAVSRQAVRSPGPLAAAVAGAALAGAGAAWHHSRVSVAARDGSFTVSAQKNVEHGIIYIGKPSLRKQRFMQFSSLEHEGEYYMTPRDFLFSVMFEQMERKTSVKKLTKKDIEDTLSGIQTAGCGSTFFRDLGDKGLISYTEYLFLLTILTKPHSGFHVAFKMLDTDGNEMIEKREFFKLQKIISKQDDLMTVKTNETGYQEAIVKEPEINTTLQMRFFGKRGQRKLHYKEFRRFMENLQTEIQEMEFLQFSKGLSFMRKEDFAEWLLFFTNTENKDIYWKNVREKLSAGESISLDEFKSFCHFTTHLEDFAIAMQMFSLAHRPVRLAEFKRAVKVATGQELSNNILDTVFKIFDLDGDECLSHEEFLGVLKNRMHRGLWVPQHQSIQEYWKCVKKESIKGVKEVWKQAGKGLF
# Sequence of UniProt P01130 (P01130 whole entry, looked up): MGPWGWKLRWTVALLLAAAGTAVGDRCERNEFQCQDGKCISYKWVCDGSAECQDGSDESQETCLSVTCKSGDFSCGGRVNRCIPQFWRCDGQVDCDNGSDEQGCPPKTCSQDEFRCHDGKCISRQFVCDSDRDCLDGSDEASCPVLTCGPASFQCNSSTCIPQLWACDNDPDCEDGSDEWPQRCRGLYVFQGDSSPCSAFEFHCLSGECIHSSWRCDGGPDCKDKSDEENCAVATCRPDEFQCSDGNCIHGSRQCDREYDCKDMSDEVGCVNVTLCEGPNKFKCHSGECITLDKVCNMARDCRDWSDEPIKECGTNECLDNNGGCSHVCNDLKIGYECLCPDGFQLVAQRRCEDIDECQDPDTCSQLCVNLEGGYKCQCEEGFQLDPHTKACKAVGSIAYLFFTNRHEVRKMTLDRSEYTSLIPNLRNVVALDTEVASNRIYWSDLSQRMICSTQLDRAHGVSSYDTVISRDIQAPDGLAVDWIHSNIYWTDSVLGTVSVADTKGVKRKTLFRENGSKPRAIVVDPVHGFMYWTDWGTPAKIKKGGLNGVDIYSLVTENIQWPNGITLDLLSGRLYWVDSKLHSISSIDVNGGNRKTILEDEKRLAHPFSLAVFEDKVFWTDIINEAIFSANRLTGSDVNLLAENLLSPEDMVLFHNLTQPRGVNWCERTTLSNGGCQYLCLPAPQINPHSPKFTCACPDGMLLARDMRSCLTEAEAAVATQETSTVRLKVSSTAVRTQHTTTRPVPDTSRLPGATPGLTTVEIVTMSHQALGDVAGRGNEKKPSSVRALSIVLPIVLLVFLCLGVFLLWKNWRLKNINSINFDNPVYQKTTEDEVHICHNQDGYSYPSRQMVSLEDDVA
# Sequence of UniProt Q16891 (Q16891 whole entry, looked up): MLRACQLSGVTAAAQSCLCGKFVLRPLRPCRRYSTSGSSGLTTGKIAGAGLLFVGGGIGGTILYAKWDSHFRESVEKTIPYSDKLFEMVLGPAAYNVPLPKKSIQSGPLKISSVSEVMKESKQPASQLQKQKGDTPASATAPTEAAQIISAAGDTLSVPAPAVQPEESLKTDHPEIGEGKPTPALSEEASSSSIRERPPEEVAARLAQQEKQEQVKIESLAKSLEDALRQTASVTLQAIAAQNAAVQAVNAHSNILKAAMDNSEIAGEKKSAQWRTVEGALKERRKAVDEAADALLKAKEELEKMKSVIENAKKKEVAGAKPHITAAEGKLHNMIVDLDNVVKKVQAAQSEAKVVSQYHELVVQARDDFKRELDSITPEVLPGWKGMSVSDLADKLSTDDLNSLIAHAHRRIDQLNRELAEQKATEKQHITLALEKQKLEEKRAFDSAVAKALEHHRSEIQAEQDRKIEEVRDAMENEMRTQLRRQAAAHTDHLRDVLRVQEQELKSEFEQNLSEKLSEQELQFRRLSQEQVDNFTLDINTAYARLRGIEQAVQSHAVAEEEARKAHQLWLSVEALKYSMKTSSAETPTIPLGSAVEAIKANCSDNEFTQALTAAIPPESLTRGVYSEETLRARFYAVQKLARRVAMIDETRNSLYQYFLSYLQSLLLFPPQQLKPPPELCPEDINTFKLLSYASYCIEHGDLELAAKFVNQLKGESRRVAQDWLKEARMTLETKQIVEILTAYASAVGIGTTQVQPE
# Sequence of UniProt Q9UHB6 (Q9UHB6 whole entry, looked up): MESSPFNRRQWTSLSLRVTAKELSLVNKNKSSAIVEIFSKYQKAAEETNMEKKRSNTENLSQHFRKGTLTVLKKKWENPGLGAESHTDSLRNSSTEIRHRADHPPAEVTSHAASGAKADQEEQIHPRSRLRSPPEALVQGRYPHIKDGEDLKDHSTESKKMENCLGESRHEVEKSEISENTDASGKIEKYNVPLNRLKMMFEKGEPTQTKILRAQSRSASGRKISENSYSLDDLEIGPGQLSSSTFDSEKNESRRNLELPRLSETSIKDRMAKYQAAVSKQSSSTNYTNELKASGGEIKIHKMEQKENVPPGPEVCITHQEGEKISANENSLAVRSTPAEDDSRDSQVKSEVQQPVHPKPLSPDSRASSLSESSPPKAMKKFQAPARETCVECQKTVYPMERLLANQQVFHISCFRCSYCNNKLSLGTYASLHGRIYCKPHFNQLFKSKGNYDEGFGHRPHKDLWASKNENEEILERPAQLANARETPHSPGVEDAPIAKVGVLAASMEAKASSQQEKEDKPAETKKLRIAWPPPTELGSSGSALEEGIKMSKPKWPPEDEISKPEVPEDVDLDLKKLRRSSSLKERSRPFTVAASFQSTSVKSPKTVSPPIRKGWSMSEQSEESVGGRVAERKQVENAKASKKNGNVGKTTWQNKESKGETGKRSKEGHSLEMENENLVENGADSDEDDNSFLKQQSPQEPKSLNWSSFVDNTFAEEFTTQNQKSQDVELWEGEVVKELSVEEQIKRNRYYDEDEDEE
# Sequence of UniProt Q07820 (Q07820 whole entry, looked up): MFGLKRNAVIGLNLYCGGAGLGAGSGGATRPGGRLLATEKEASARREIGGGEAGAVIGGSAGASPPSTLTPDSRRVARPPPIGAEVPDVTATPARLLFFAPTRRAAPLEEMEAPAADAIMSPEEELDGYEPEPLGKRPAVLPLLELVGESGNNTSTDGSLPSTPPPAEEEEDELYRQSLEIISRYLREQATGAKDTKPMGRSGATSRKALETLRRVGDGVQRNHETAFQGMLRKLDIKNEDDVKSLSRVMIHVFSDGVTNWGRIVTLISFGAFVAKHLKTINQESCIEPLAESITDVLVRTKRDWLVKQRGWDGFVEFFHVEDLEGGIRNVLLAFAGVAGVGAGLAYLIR
# Sequence of UniProt Q7LBC6 (Q7LBC6 whole entry, looked up): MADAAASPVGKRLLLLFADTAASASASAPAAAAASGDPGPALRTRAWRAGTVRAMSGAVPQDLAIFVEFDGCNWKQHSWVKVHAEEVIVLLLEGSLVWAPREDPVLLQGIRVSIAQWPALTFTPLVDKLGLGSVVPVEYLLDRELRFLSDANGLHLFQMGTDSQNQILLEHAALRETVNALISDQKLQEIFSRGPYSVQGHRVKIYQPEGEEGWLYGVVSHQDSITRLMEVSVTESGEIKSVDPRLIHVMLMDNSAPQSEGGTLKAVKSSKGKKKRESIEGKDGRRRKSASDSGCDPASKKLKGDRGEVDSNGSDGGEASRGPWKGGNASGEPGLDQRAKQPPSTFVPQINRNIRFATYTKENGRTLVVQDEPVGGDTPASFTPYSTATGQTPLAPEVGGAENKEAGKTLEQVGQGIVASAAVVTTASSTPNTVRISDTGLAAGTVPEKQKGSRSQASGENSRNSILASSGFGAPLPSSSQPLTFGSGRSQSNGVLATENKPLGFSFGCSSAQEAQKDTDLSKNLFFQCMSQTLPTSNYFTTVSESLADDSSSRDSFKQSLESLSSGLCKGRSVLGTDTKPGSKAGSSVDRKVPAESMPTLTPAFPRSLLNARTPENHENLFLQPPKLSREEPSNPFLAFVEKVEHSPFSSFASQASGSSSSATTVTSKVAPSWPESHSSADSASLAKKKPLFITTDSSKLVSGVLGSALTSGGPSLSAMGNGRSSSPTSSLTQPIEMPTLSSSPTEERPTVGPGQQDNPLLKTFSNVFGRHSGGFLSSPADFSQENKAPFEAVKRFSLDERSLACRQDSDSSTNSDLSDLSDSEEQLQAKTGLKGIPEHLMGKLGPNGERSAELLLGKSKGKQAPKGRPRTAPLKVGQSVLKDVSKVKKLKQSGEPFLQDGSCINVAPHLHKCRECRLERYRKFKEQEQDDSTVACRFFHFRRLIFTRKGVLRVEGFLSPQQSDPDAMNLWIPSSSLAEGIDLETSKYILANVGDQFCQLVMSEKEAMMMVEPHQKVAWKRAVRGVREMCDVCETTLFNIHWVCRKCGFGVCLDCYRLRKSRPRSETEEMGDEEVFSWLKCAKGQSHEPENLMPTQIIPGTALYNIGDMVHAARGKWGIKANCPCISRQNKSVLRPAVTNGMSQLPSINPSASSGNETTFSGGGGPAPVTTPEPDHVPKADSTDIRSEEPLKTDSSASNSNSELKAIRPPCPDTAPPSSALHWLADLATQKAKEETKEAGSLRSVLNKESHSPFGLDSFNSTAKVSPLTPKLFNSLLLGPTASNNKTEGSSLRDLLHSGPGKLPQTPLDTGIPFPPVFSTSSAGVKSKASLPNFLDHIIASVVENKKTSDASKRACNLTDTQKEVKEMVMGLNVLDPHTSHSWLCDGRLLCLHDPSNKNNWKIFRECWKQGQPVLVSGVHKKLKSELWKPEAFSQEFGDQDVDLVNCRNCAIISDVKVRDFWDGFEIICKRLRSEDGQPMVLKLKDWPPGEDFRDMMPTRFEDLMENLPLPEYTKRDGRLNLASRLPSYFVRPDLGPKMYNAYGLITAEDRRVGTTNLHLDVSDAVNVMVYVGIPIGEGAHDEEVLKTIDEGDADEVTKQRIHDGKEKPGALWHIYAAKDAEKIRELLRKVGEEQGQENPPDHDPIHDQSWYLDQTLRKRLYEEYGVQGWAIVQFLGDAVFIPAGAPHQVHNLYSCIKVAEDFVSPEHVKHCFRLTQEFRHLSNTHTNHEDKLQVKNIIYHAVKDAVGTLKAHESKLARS
# Sequence of UniProt Q96A72 (Q96A72 whole entry, looked up): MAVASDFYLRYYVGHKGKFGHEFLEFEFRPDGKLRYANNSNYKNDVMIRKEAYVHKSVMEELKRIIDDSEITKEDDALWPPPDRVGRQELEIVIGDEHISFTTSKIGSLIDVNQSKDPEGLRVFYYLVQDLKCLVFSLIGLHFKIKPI
row,Target,log2 fold change
1,LUC7L2 (UniProt Q9Y383),-0.133
2,ILF3 isoform 7 (UniProt Q12906),0.107
3,MAGOHB (UniProt Q96A72),-0.132
4,KDM5D isoform 3 (UniProt Q9BY66),-0.025
5,LIMD1 (UniProt Q9UGP4),-0.029
6,MED1 (UniProt Q15648),-0.113
7,MCL1 (UniProt Q07820),-0.039
8,LIMA1 isoform 4 (UniProt Q9UHB6),0.006
9,LMBRD1 (UniProt Q9NUN5),-0.162
10,KIF13A (UniProt Q9H1H9),-0.064
11,MARCKSL1 (UniProt P49006),0.002
12,LARP4 isoform 4 (UniProt Q71RC2),0.048
13,KIF21A isoform 4 (UniProt Q7Z4S6),-0.093
14,LEMD3 (UniProt Q9Y2U8),-0.116
15,MAP3K7 (UniProt O43318),-0.086
16,MAPKAPK3 (UniProt Q16644),-0.052
17,MAPK14 isoform 2 (UniProt Q16539),-0.168
18,ITIH4 (UniProt Q14624),-0.054
19,MAGEA9 (UniProt P43362),0.033
20,IMMT isoform 4 (UniProt Q16891),-0.056

row,Target,log2 fold change
1,MEPCE (UniProt Q7L2J0),-0.004
2,LSS (UniProt P48449),-0.049
3,LONP2 (UniProt Q86WA8),0.041
4,KDM3B (UniProt Q7LBC6),-0.088
5,LARP4B (UniProt Q92615),0.022
6,LDLR (UniProt P01130),0.124
7,IRF2BPL (UniProt Q9H1B7),-0.004
8,LTN1 isoform 3 (UniProt O94822),-0.09
9,LARP7 isoform 3 (UniProt Q4G0J3),-0.019
10,LNPK (UniProt Q9C0E8),0.014
11,MAP2K3 isoform 3 (UniProt P46734),-0.025
12,MICU2 (UniProt Q8IYU8),-0.006
13,MGST3 (UniProt O14880),0.009
14,KSR1 (UniProt Q8IVT5),-0.111
15,IWS1 (UniProt Q96ST2),-0.171
16,MFN1 (UniProt Q8IWA4),-0.224
17,MARK3 (UniProt P27448),-0.113
18,MDC1 (UniProt Q14676),0.153
19,MAP4 (UniProt E7EVA0),0.105

# Compound: Nc1ccccc1NC(=O)c1ccc(CNC(=O)OCc2cccnc2)cc1 [entinostat]
# Assay: as above
# Summary of the method: as §1
row,Target,log2 fold change
1,LUC7L2 (UniProt Q9Y383),0.025
2,ILF3 isoform 7 (UniProt Q12906),-0.083
3,MAGOHB (UniProt Q96A72),0.016
4,KDM5D isoform 3 (UniProt Q9BY66),0.135
5,LIMD1 (UniProt Q9UGP4),-0.038
6,MED1 (UniProt Q15648),-0.018
7,MCL1 (UniProt Q07820),0.072
8,LIMA1 isoform 4 (UniProt Q9UHB6),0.004
9,LMBRD1 (UniProt Q9NUN5),0.099
10,KIF13A (UniProt Q9H1H9),0.04
11,MARCKSL1 (UniProt P49006),0.075
12,LARP4 isoform 4 (UniProt Q71RC2),0.037
13,KIF21A isoform 4 (UniProt Q7Z4S6),0.01
14,LEMD3 (UniProt Q9Y2U8),-0.017
15,MAP3K7 (UniProt O43318),0.035
16,MAPKAPK3 (UniProt Q16644),-0.068
17,MAPK14 isoform 2 (UniProt Q16539),0.016
18,ITIH4 (UniProt Q14624),0.048
19,MAGEA9 (UniProt P43362),0
20,IMMT isoform 4 (UniProt Q16891),0.021

row,Target,log2 fold change
1,MEPCE (UniProt Q7L2J0),0.063
2,LSS (UniProt P48449),0.003
3,LONP2 (UniProt Q86WA8),-0.05
4,KDM3B (UniProt Q7LBC6),0.027
5,LARP4B (UniProt Q92615),0.038
6,LDLR (UniProt P01130),0.057
7,IRF2BPL (UniProt Q9H1B7),-0.024
8,LTN1 isoform 3 (UniProt O94822),0.056
9,LARP7 isoform 3 (UniProt Q4G0J3),-0.007
10,LNPK (UniProt Q9C0E8),-0.013
11,MAP2K3 isoform 3 (UniProt P46734),0.068
12,MICU2 (UniProt Q8IYU8),-0.014
13,MGST3 (UniProt O14880),-0.047
14,KSR1 (UniProt Q8IVT5),0.044
15,IWS1 (UniProt Q96ST2),0.012
16,MFN1 (UniProt Q8IWA4),0.034
17,MARK3 (UniProt P27448),0.064
18,MDC1 (UniProt Q14676),0.001
19,MAP4 (UniProt E7EVA0),-0.096
